About 83,000 compounds went through this panel and 20% of them were active in at least one assay; those are over-represented in the sample as a whole.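 Testing used 96-well plates and a 48-hour single-concentration exposure. Example: -40 means 40% of the starting cells died.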 Activity calls are given as the source filed them. The calls were made as follows: active = growth percent below 10; inactive = the rest.
Legend:
Assay in all cases: NCI-60 one-dose screen, 48 h (100 = growth as untreated, 0 = no growth, -100 = all killed)
Conditions in all cases: 10 µM unless noted
SN12C renal = test system: SN12C renal
UO-31 renal = test system: UO-31 renal
TK-10 renal = test system: TK-10 renal
ACHN renal = test system: ACHN renal
CAKI-1 renal = test system: CAKI-1 renal
A498 renal = test system: A498 renal
CCRF-CEM leukemia = test system: CCRF-CEM leukemia
MOLT-4 leukemia = test system: MOLT-4 leukemia

Measured: growth

CCCCn1cnc(-c2cc(-c3ccccc3)cc(C(F)(F)F)c2)n1
inactive: SN12C renal 98.2% | UO-31 renal 87.9% | TK-10 renal 102% | ACHN renal 106% | CAKI-1 renal 91.5% | A498 renal 70.9% | CCRF-CEM leukemia 97.1% | MOLT-4 leukemia 88.8%

COC1=CC(c2ccc[nH]2)=N/C1=C\c1[nH]c(C)c(C(=O)CCCCCCCCC(=O)O[C@H]2CC[C@H]3C4CCc5cc(O)ccc5C4CC[C@]23C)c1C (stereo partly drawn)
active: UO-31 renal -13.3% | A498 renal -0.91%
inactive: SN12C renal 39.6% | TK-10 renal 34.1% | ACHN renal 24.3% | CAKI-1 renal 40.5% | CCRF-CEM leukemia 11.5% | MOLT-4 leukemia 19.5%

COc1ccc(OC)c(Nc2nc(-c3c(C)nc4sccn34)cs2)c1
active: MOLT-4 leukemia 9.57%
inactive: SN12C renal 90.1% | UO-31 renal 77.8% | TK-10 renal 98% | ACHN renal 79.5% | CAKI-1 renal 73.7% | A498 renal 30.7% | CCRF-CEM leukemia 38.1%

COc1ccccc1NC(=O)OCC12COCN1COC2
inactive: SN12C renal 100% | UO-31 renal 94.9% | TK-10 renal 108% | ACHN renal 102% | CAKI-1 renal 100% | A498 renal 80.5% | CCRF-CEM leukemia 102% | MOLT-4 leukemia 95.9%

NS(=O)(=O)c1ccc(N2N=C(c3ccc(Br)cc3)CC2c2cn(-c3ccccc3)nc2-c2ccc(Cl)cc2)cc1 (stereo not drawn)
inactive: SN12C renal 78.6% | UO-31 renal 58.3% | TK-10 renal 112% | ACHN renal 86.5% | CAKI-1 renal 89% | A498 renal 113% | CCRF-CEM leukemia 70.8% | MOLT-4 leukemia 74.8%

CCOC(CN1CCN(CC(C)C(=O)c2ccccc2)CC1)c1ccccc1 (stereo not drawn)
inactive: SN12C renal 98.6% | UO-31 renal 89% | TK-10 renal 115% | ACHN renal 106% | CAKI-1 renal 93.7% | A498 renal 97.1% | CCRF-CEM leukemia 84.7% | MOLT-4 leukemia 105%

COc1cc(C2CC(c3cccc(Nc4ccnc5cc(Cl)ccc45)c3)=NN2c2ccc(Cl)cc2)cc(OC)c1OC (stereo not drawn)
active: CAKI-1 renal -1.85%
inactive: SN12C renal 57.1% | UO-31 renal 23.6% | TK-10 renal 76.7% | ACHN renal 41.5% | A498 renal 64.9% | CCRF-CEM leukemia 63.1%

CCCCn1c(C)nc2cc(Nc3nc(Cl)nc4nc[nH]c34)ccc21
inactive: SN12C renal 78.9% | UO-31 renal 64.6% | TK-10 renal 73.5% | ACHN renal 85.8% | CAKI-1 renal 76.1% | A498 renal 26% | CCRF-CEM leukemia 78% | MOLT-4 leukemia 64%

Nc1nc(N)c2c(n1)NC(c1sc(Cl)nc1Cl)CC(c1ccc3c(c1)OCO3)=N2 (stereo not drawn)
inactive: SN12C renal 35.2% | UO-31 renal 30.4% | TK-10 renal 50.6% | ACHN renal 45% | CAKI-1 renal 26.5% | CCRF-CEM leukemia 11.1% | MOLT-4 leukemia 25.3%
active: A498 renal -2.91%

COc1ccc(Nc2ncnc3c2sc2nc(C)cc(C)c23)cc1
inactive: SN12C renal 99.7% | UO-31 renal 91.5% | TK-10 renal 115% | ACHN renal 97.2% | CAKI-1 renal 99.2% | A498 renal 91% | CCRF-CEM leukemia 104% | MOLT-4 leukemia 95.9%

COc1ccc(/C=C2\CCCC3=C2N=C2SC(C)=NN2C3c2ccc(OC)c(OC)c2)cc1OC (stereo not drawn)
inactive: SN12C renal 26.6% | UO-31 renal 36.1% | TK-10 renal 25.6% | ACHN renal 20.7% | CAKI-1 renal 26.1% | A498 renal 52.2% | MOLT-4 leukemia 27.7%
active: CCRF-CEM leukemia 3.82%

COc1ccc(C2CC(c3cccc(Nc4ccnc5cc(Cl)ccc45)c3)=NN2c2ccc(Cl)cc2)cc1 (stereo not drawn)
active: CAKI-1 renal 1.94%
inactive: SN12C renal 89.7% | UO-31 renal 50.1% | TK-10 renal 93.6% | ACHN renal 50.5% | A498 renal 49.7% | CCRF-CEM leukemia 53.5%

COc1ccc(-c2nc(-c3ccccc3OCc3ccccc3OC)nc(C)c2C(C)=O)cc1
inactive: SN12C renal 85.1% | UO-31 renal 64.3% | TK-10 renal 103% | ACHN renal 87% | CAKI-1 renal 73.3% | A498 renal 79.1% | CCRF-CEM leukemia 73.1% | MOLT-4 leukemia 62.4%

COc1ccc2[nH]cc(C(c3ccc(Cl)cc3)N3CCCC3)c2c1 (stereo not drawn)
inactive: SN12C renal 109% | UO-31 renal 59% | TK-10 renal 87.6% | ACHN renal 93.1% | CAKI-1 renal 89.4% | A498 renal 87% | CCRF-CEM leukemia 70.2% | MOLT-4 leukemia 75.1%

COc1ccc(-c2nsc3c2NC(=O)CC3c2cccc(F)c2)cc1 (stereo not drawn)
inactive: SN12C renal 55.7% | UO-31 renal 70.5% | TK-10 renal 51.6% | ACHN renal 66.2% | CAKI-1 renal 38.5% | A498 renal 28.7% | CCRF-CEM leukemia 49.5% | MOLT-4 leukemia 41.6%

Clc1ccc(-c2nc(Br)cn3ccnc23)cc1
inactive: SN12C renal 86.5% | UO-31 renal 40.3% | TK-10 renal 85.7% | ACHN renal 83.4% | CAKI-1 renal 73% | A498 renal 76.6% | CCRF-CEM leukemia 92.8% | MOLT-4 leukemia 78.9%

Nc1ncnc2c1N=C(c1ccc(F)cc1)CC(c1sc(Cl)nc1Cl)N2 (stereo not drawn)
inactive: SN12C renal 81.3% | UO-31 renal 63.2% | TK-10 renal 93.2% | ACHN renal 95.5% | CAKI-1 renal 98% | A498 renal 68.9% | CCRF-CEM leukemia 29.1%

CC(C)CC(NC(=O)OCC1c2ccccc2-c2ccccc21)C(=O)O (stereo not drawn)
inactive: SN12C renal 104% | UO-31 renal 94.2% | TK-10 renal 109% | ACHN renal 112% | CAKI-1 renal 86.6% | A498 renal 95% | CCRF-CEM leukemia 98.7% | MOLT-4 leukemia 96.2%

O=C(CI)NCCNc1cccc2c(S(=O)(=O)O)cccc12
inactive: SN12C renal 94.7% | UO-31 renal 93.4% | TK-10 renal 111% | ACHN renal 107% | CAKI-1 renal 109% | A498 renal 92.7% | CCRF-CEM leukemia 100% | MOLT-4 leukemia 98.3%

Nc1c(C(=O)c2ccc(Br)cc2)sc2nc3c(cc12)CCCC3
inactive: SN12C renal 90.7% | UO-31 renal 89.7% | TK-10 renal 108% | ACHN renal 96.3% | CAKI-1 renal 105% | A498 renal 70.9% | CCRF-CEM leukemia 89.9% | MOLT-4 leukemia 96.4%

Cc1cc(C)c2c(n1)sc1c(Nc3ccc(Cl)cc3Cl)ncnc12
active: UO-31 renal -8.56%
inactive: SN12C renal 13.5% | TK-10 renal 56.7% | ACHN renal 11.7% | CAKI-1 renal 12.9% | A498 renal 15.6% | CCRF-CEM leukemia 16.1% | MOLT-4 leukemia 11.6%

COc1cc(C2C=C(C)N=C3SC=NN32)cc(OC)c1OC (stereo not drawn)
inactive: SN12C renal 100% | UO-31 renal 99.5% | TK-10 renal 109% | ACHN renal 102% | A498 renal 90.9% | CCRF-CEM leukemia 90.7% | MOLT-4 leukemia 97.2%

Nc1nc(N)c2c(n1)NC(c1sc(Cl)nc1Cl)CC(c1ccccc1)=N2 (stereo not drawn)
inactive: SN12C renal 48.7% | UO-31 renal 46.6% | TK-10 renal 70.8% | ACHN renal 61.5% | CAKI-1 renal 44.8% | A498 renal 19.7% | CCRF-CEM leukemia 38.9% | MOLT-4 leukemia 26%

Nc1nonc1-c1nc2ccccc2n1Cc1ccc(F)cc1
inactive: SN12C renal 62.4% | UO-31 renal 42.9% | TK-10 renal 55.9% | ACHN renal 68.1% | CAKI-1 renal 35.9% | A498 renal 42.1% | CCRF-CEM leukemia 54.2% | MOLT-4 leukemia 30%

C=CCn1c(C)nc2cc(Nc3nc(N4CCCC4)nc4nc[nH]c34)ccc21
active: A498 renal 1.35%
inactive: SN12C renal 36.8% | UO-31 renal 61.2% | TK-10 renal 11.8% | ACHN renal 17.8% | CAKI-1 renal 89% | CCRF-CEM leukemia 83.9% | MOLT-4 leukemia 89%

NS(=O)(=O)c1ccc(N2N=C(c3cccs3)CC2c2ccccc2O)cc1 (stereo not drawn)
inactive: SN12C renal 16.5% | UO-31 renal 34.9% | TK-10 renal 23.5% | ACHN renal 15.9% | CAKI-1 renal 24.2%
active: A498 renal -13.2% | CCRF-CEM leukemia 4.36% | MOLT-4 leukemia 8.13%

C=CCn1c(C)nc2cc(Nc3nc(N4CCOCC4)nc4nc[nH]c34)ccc21
inactive: SN12C renal 84.3% | UO-31 renal 87.4% | TK-10 renal 92.4% | ACHN renal 93.7% | CAKI-1 renal 93.8% | A498 renal 37.5% | CCRF-CEM leukemia 89.9% | MOLT-4 leukemia 74.4%

COc1cc(C(=O)/C=C/c2cn(-c3ccccc3)nc2-c2cccc(Nc3ccnc4cc(Cl)ccc34)c2)cc(OC)c1OC
inactive: SN12C renal 90.9% | UO-31 renal 86.4% | TK-10 renal 133% | ACHN renal 108% | CAKI-1 renal 103% | A498 renal 99.6% | CCRF-CEM leukemia 21% | MOLT-4 leukemia 63.3%

CCN(CC)C(Cl)=Nc1ccc(Cl)cc1
inactive: SN12C renal 99.2% | UO-31 renal 87.8% | TK-10 renal 101% | ACHN renal 98.5% | CAKI-1 renal 103% | A498 renal 99.6% | CCRF-CEM leukemia 100% | MOLT-4 leukemia 95.7%
